Experimental data: the supplement of paper PMC13380429

What was measured:
[1] = system: Vero E6 infected with SARS-CoV-2; assay: morphology score (similarity to uninfected cells); higher = more like uninfected cells; conditions: 24 h
[2] = system: Vero E6 infected with SARS-CoV-2; assay: SARS-CoV-2 infection rate relative to infected DMSO; higher = more infection, active = 60 or less; conditions: 24 h

Structure (SMILES): O=C(c1ccc(/C=C/c2n[nH]c3ccccc23)cc1)N1CCNCC1 (10 µM)
- morphology score [1]: 0.964
- SARS-CoV-2 infection rate [2]: 94.5% (inactive)

Structure (SMILES): O=C1c2cccnc2OC[C@@H]2CCCN12 (10 µM)
- morphology score [1]: -0.0333
- SARS-CoV-2 infection rate [2]: 108% (inactive)

Structure (SMILES): Cc1ccc(C)c(OCCCC(C)(C)C(=O)O)c1 [gemfibrozil] (10 µM)
- morphology score [1]: -0.0506
- SARS-CoV-2 infection rate [2]: 98.5% (inactive)

Structure (SMILES): CN(C)[C@@H](CCOc1cccc2ccccc12)c1ccccc1 [dapoxetine] (10 µM)
- morphology score [1]: 0.467
- SARS-CoV-2 infection rate [2]: 76% (inactive)

Structure (SMILES): Cc1ccc2c(=O)c3cccc(CC(=O)O)c3oc2c1C (10 µM)
- morphology score [1]: -0.0879
- SARS-CoV-2 infection rate [2]: 114% (inactive)

Structure (SMILES): CC1(C)C[C@@H]1C(=O)N/C(=C\CCCCSC[C@H](N)C(=O)O)C(=O)O [Cilastatin Sodium] (10 µM)
- morphology score [1]: 0.215
- SARS-CoV-2 infection rate [2]: 88.5% (inactive)

Structure (SMILES): N=C(N)Nc1ccc(C(=O)Oc2ccc3cc(C(=N)N)ccc3c2)cc1 [nafamostat] (10 µM)
- morphology score [1]: 0.172
- SARS-CoV-2 infection rate [2]: 108% (inactive)

Structure (SMILES): OCCN(CCO)c1nc(N2CCCCC2)c2nc(N(CCO)CCO)nc(N3CCCCC3)c2n1 [dipyridamole] (10 µM)
- morphology score [1]: 0.26
- SARS-CoV-2 infection rate [2]: 90.5% (inactive)

Structure (SMILES): O=c1ccc2ccc(OCCCCN3CCN(c4cccc5sccc45)CC3)cc2[nH]1 [brexpiprazole] (10 µM)
- morphology score [1]: 0.0142
- SARS-CoV-2 infection rate [2]: 98.5% (inactive)

Structure (SMILES): CCc1oc2ccccc2c1C(=O)c1cc(Br)c(O)c(Br)c1 [benzbromarone] (10 µM)
- morphology score [1]: 0.145
- SARS-CoV-2 infection rate [2]: 85.5% (inactive)

Structure (SMILES): CC(C)=CCC/C(C)=C/CC/C(C)=C/C=C/C(C)=C/C(=O)O [peretinoin] (10 µM)
- morphology score [1]: -0.00242
- SARS-CoV-2 infection rate [2]: 108% (inactive)
